Measurements from PubChem BioAssay (NCI).
About 83,000 compounds went through this panel and 20% of them were active in at least one assay; those are over-represented in the sample as a whole.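 Testing used 96-well plates and a 48-hour single-concentration exposure. Example: -40 means 40% of the starting cells died.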 The source made the active and inactive calls. Rule for the calls: active = growth percent below 10; inactive = the rest.

Experiments:
Assay in all cases: NCI-60 one-dose screen, 48 h (100 = growth as untreated, 0 = no growth, -100 = all killed)
Settings in all cases: 10 µM unless noted
NCI-H23 lung = system: NCI-H23 lung
NCI-H226 lung = system: NCI-H226 lung
NCI-H322M lung = system: NCI-H322M lung
HOP-62 NSCLC = system: HOP-62 NSCLC
NCI-H460 lung = system: NCI-H460 lung
HOP-92 NSCLC = system: HOP-92 NSCLC
NCI-H522 lung = system: NCI-H522 lung
A549/ATCC NSCLC = system: A549/ATCC NSCLC
786-0 renal = system: 786-0 renal
COLO 205 colon = system: COLO 205 colon
DU-145 prostate = system: DU-145 prostate
K-562 leukemia = system: K-562 leukemia
MALME-3M melanoma = system: MALME-3M melanoma
MDA-MB-231 breast = system: MDA-MB-231 breast
RXF 393 renal = system: RXF 393 renal
SF-268 CNS = system: SF-268 CNS
SF-295 CNS = system: SF-295 CNS
SF-539 CNS = system: SF-539 CNS
UACC-257 melanoma = system: UACC-257 melanoma
M14 melanoma = system: M14 melanoma

Measured: growth

c1ccc(Sc2ncnc3ccccc23)cc1
inactive: NCI-H23 lung 70.2% | NCI-H226 lung 82.2% | NCI-H322M lung 79.9% | HOP-62 NSCLC 99.4% | NCI-H460 lung 89.9% | HOP-92 NSCLC 48.9% | NCI-H522 lung 82.8% | A549/ATCC NSCLC 90.4% | 786-0 renal 87.6% | COLO 205 colon 108% | DU-145 prostate 89.3% | K-562 leukemia 71.4% | MALME-3M melanoma 64.1% | MDA-MB-231 breast 93% | RXF 393 renal 83.1% | SF-268 CNS 70% | SF-295 CNS 93.7% | SF-539 CNS 89% | UACC-257 melanoma 70.5% | M14 melanoma 71%

COc1cccc(-c2cn3c(ccc4ccccc43)n2)c1
inactive: NCI-H23 lung 49.8% | NCI-H226 lung 43.9% | NCI-H322M lung 56.4% | HOP-62 NSCLC 25.8% | NCI-H460 lung 17.8% | HOP-92 NSCLC 64.2% | NCI-H522 lung 15.9% | A549/ATCC NSCLC 55% | 786-0 renal 44.4% | COLO 205 colon 11.4% | DU-145 prostate 39% | K-562 leukemia 13.2% | MALME-3M melanoma 36.9% | MDA-MB-231 breast 44.9% | SF-268 CNS 56% | SF-295 CNS 10.6% | SF-539 CNS 12.5% | UACC-257 melanoma 58.7% | M14 melanoma 30.2%
active: RXF 393 renal -5.05%

COc1ccc(/C=N\NC(=O)CN2CCN(c3cc4c(cc3F)c(=O)c(C(=O)N/N=C/c3ccc(OC)cc3)cn4C3CC3)CC2)cc1
inactive: NCI-H23 lung 96.3% | NCI-H226 lung 85.6% | NCI-H322M lung 91.7% | HOP-62 NSCLC 97.4% | NCI-H460 lung 86.1% | HOP-92 NSCLC 92.1% | NCI-H522 lung 73.8% | A549/ATCC NSCLC 82.8% | 786-0 renal 93.9% | COLO 205 colon 96.9% | DU-145 prostate 91.6% | K-562 leukemia 71.7% | MALME-3M melanoma 85.2% | MDA-MB-231 breast 85.7% | RXF 393 renal 83.3% | SF-268 CNS 76.7% | SF-295 CNS 91.3% | SF-539 CNS 83% | UACC-257 melanoma 91.6% | M14 melanoma 92.1%

O=C1Nc2c(ccc(Cl)c2Cl)/C1=C/c1cc(Br)c(O)c(Br)c1
active: NCI-H522 lung 9.37%
inactive: NCI-H23 lung 73.9% | NCI-H226 lung 78.5% | NCI-H322M lung 90.3% | HOP-62 NSCLC 79.1% | NCI-H460 lung 46.1% | HOP-92 NSCLC 67.1% | A549/ATCC NSCLC 51.4% | 786-0 renal 74.6% | COLO 205 colon 79.2% | DU-145 prostate 84.6% | K-562 leukemia 51.8% | MALME-3M melanoma 29.4% | MDA-MB-231 breast 74.8% | RXF 393 renal 75.9% | SF-268 CNS 75.7% | SF-295 CNS 13.4% | SF-539 CNS 51.6% | UACC-257 melanoma 40% | M14 melanoma 33.2%

C[C@H](CCC(=O)O)[C@H]1CC[C@H]2[C@@H]3CC[C@@H]4/C(=C\c5ccco5)C(=O)/C(=C\c5ccco5)C[C@]4(C)[C@H]3CC[C@]12C
inactive: NCI-H23 lung 70.4% | NCI-H226 lung 89.2% | NCI-H322M lung 95.6% | HOP-62 NSCLC 116% | NCI-H460 lung 81.9% | HOP-92 NSCLC 106% | NCI-H522 lung 37.3% | A549/ATCC NSCLC 72.1% | 786-0 renal 91% | COLO 205 colon 87.3% | DU-145 prostate 66.5% | K-562 leukemia 30% | MALME-3M melanoma 58.1% | MDA-MB-231 breast 107% | RXF 393 renal 45.1% | SF-268 CNS 80.6% | SF-295 CNS 70.6% | SF-539 CNS 76.3% | UACC-257 melanoma 51.6% | M14 melanoma 52.5%

Oc1ccccc1N=Cc1c(O)ccc2ccccc12
inactive: NCI-H23 lung 88.2% | NCI-H226 lung 87.3% | NCI-H322M lung 82.6% | HOP-62 NSCLC 83.7% | NCI-H460 lung 81.3% | HOP-92 NSCLC 58.3% | NCI-H522 lung 81% | A549/ATCC NSCLC 95.4% | 786-0 renal 86.2% | COLO 205 colon 108% | DU-145 prostate 82.3% | K-562 leukemia 80.3% | MALME-3M melanoma 82.9% | MDA-MB-231 breast 57% | RXF 393 renal 79.2% | SF-268 CNS 78.4% | SF-295 CNS 53.9% | SF-539 CNS 80% | UACC-257 melanoma 93.2% | M14 melanoma 62.7%

COc1ccc(C2c3ccc4ccccc4c3Oc3ncnc(N)c32)cc1 (stereo not given)
inactive: NCI-H23 lung 83% | NCI-H226 lung 63.9% | NCI-H322M lung 88% | HOP-62 NSCLC 45.1% | NCI-H460 lung 92.4% | HOP-92 NSCLC 70.4% | NCI-H522 lung 46.2% | A549/ATCC NSCLC 97.3% | 786-0 renal 97.1% | COLO 205 colon 94.5% | DU-145 prostate 102% | K-562 leukemia 41.2% | MALME-3M melanoma 93.1% | MDA-MB-231 breast 64.8% | RXF 393 renal 85.5% | SF-268 CNS 86.2% | SF-295 CNS 87% | SF-539 CNS 88.2% | UACC-257 melanoma 98.5% | M14 melanoma 83%

NS(=O)(=O)c1ccc(Nc2nc3n[nH]c(Nc4ccccc4)c3c(=O)[nH]2)cc1
inactive: NCI-H23 lung 94.9% | NCI-H226 lung 92.5% | NCI-H322M lung 101% | HOP-62 NSCLC 90.8% | NCI-H460 lung 103% | HOP-92 NSCLC 102% | NCI-H522 lung 90.4% | A549/ATCC NSCLC 103% | 786-0 renal 101% | COLO 205 colon 96.6% | DU-145 prostate 102% | K-562 leukemia 96% | MALME-3M melanoma 103% | MDA-MB-231 breast 97.7% | RXF 393 renal 115% | SF-268 CNS 97% | SF-295 CNS 102% | SF-539 CNS 97.1% | UACC-257 melanoma 97% | M14 melanoma 94.2%
